Compound: C#CCNC(=O)CCSSCCC(=O)NCCc1ccc(C=O)c(C=O)c1
Experiment: lysine labeling ratio R10:1 (500 µM / 50 µM probe), SILAC-ABPP in living cells; higher = lower intrinsic lysine reactivity toward the probe, active = 2 or less
Details: HeLa; probe concentrations 500 vs 50 µM
Outline: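 R, given per lysine, is the filtered median high-probe/low-probe MS1 peptide ratio, with the median then taken across forward and reverse replicates. Cells were living SILAC light and heavy HeLa cells in PBS at room temperature, labelled with 50 µM or 500 µM of an alkyne-tagged, disulfide-linked lysine probe. The ceiling applied is 20.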

Sequence of UniProt P00533 (P00533 whole entry): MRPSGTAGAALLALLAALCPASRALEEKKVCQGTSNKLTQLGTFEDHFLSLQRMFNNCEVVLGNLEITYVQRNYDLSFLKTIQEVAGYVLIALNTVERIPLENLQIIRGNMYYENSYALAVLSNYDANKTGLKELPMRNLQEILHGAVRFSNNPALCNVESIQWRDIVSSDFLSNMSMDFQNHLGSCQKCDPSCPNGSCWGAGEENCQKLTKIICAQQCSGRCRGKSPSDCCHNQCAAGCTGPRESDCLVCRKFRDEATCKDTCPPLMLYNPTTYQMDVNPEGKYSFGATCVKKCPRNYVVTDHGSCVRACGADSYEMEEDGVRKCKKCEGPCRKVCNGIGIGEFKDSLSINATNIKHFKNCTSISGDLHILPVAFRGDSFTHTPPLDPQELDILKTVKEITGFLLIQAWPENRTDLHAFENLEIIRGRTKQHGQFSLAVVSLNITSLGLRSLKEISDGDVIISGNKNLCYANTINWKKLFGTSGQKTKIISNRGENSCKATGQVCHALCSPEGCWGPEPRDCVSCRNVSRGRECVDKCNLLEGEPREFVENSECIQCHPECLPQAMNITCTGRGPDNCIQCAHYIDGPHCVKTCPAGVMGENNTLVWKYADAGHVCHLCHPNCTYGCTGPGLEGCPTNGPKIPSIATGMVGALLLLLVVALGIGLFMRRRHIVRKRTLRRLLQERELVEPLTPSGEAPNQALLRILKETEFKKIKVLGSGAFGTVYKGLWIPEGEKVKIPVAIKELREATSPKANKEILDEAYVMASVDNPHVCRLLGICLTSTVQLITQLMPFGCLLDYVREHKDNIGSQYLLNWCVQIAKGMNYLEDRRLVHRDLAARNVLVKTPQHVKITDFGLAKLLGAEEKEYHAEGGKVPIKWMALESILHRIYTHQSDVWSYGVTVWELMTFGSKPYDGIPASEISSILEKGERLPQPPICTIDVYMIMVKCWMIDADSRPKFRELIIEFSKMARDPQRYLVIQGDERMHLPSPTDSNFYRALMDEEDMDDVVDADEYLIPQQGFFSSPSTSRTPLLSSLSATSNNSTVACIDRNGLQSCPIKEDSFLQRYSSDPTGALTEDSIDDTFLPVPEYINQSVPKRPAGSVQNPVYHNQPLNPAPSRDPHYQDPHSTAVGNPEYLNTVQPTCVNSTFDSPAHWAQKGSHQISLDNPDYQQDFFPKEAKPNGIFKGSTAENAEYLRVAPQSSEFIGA
Sequence of UniProt Q8WWI5 (Q8WWI5 whole entry): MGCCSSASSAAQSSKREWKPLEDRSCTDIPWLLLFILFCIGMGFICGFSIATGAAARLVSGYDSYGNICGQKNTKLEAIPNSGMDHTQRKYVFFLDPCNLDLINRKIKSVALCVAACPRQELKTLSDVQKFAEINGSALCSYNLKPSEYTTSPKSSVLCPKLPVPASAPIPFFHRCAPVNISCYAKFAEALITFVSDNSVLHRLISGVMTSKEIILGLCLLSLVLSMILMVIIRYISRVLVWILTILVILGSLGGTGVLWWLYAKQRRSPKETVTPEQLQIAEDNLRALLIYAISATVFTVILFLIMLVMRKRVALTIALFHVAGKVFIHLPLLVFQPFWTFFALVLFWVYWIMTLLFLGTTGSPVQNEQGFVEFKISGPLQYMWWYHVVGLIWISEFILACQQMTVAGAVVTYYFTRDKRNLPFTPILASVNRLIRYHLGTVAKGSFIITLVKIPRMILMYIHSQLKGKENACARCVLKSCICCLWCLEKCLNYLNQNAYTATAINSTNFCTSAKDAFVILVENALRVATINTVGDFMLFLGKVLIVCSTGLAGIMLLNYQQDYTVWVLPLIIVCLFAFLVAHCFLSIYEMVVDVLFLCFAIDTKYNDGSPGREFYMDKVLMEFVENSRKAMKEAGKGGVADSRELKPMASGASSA
Sequence of UniProt P07996 (P07996 whole entry, looked up): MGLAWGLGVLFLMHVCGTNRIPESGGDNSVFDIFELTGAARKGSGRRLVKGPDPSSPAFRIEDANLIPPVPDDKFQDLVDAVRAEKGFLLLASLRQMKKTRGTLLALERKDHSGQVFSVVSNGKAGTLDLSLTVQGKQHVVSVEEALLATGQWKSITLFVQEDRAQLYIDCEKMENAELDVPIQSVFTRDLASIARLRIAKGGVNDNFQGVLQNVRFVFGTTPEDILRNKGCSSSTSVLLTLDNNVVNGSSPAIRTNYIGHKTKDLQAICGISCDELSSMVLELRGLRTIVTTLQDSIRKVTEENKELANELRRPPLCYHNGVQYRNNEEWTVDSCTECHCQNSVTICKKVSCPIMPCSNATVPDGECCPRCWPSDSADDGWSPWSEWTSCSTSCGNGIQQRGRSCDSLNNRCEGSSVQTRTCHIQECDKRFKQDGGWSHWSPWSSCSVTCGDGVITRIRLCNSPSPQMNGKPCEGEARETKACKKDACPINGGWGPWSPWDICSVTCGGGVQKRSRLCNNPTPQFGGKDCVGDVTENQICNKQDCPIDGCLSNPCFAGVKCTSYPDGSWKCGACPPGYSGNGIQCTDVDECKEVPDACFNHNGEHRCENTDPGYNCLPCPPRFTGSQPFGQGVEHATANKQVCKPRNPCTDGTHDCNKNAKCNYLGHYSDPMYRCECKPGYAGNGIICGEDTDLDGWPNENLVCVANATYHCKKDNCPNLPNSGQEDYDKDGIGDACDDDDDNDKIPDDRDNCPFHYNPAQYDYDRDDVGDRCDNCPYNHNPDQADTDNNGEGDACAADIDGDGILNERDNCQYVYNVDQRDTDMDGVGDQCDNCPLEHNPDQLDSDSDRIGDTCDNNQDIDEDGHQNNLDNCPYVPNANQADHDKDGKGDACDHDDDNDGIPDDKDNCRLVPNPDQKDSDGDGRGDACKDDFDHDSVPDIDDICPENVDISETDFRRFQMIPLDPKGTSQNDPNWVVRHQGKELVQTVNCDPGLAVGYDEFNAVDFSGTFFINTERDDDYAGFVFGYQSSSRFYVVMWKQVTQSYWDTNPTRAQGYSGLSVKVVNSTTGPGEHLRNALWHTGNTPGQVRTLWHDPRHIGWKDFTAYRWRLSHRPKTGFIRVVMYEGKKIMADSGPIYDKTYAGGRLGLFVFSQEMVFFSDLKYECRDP
Sequence of UniProt Q6EMK4 (Q6EMK4 whole entry, looked up): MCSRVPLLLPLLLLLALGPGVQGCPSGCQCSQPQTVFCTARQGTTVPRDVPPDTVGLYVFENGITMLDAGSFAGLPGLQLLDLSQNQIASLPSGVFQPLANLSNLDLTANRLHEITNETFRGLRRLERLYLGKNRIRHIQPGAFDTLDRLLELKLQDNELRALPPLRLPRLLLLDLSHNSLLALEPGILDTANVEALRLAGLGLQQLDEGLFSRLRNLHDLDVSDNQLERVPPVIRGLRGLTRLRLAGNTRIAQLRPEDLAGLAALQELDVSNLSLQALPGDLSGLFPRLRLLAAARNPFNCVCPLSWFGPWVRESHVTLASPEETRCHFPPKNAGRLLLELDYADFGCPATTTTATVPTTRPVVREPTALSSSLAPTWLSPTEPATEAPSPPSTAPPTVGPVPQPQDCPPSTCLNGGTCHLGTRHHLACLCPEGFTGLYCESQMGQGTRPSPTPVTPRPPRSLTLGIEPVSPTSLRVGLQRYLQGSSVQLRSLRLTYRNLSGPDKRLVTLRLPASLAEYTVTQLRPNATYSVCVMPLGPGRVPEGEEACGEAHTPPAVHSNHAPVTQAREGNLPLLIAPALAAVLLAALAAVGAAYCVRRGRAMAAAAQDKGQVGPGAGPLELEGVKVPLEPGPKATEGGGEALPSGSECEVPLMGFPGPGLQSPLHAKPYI
Sequence of UniProt P21926 (P21926 whole entry): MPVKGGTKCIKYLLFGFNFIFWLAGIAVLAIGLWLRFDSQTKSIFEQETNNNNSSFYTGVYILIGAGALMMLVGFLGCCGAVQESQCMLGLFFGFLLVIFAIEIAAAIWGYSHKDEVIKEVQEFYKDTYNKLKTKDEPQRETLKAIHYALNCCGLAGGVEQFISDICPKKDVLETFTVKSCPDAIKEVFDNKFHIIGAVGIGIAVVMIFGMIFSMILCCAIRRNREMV
Sequence of UniProt Q03167 (Q03167 whole entry): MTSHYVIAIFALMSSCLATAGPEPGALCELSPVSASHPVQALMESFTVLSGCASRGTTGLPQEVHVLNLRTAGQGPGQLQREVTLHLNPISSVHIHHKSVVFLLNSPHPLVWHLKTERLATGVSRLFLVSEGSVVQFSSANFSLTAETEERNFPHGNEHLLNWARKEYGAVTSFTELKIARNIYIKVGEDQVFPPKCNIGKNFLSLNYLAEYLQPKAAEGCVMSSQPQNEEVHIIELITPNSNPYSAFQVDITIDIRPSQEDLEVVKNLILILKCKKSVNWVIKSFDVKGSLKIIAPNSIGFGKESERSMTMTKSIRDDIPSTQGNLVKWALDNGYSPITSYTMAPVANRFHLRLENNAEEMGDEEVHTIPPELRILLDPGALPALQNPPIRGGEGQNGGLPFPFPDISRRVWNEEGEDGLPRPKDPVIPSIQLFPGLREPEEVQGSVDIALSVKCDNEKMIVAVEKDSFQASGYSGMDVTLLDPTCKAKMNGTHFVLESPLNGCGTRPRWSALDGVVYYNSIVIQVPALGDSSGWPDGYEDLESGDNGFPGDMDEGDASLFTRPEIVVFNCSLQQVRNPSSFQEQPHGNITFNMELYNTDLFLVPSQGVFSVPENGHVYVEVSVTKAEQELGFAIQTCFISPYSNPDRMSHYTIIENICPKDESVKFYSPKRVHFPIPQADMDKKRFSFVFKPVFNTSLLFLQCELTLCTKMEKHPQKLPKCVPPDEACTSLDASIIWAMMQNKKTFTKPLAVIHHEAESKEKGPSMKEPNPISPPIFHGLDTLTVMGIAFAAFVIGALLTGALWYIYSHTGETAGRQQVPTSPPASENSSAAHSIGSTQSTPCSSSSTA
Sequence of UniProt P23528 (P23528 whole entry): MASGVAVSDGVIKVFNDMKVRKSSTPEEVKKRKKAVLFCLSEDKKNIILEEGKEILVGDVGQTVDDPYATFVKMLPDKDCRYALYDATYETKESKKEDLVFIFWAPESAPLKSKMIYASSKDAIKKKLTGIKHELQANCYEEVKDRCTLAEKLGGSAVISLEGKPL

Q: For “HNRNPM (lysine site: K239) (UniProt P52272)”, which “lysine labeling ratio R10:1” value is on record?
A: 1.67 (active)

Q: “RPL34 (lysine site: K19) (UniProt P49207)” was tested. Which “lysine labeling ratio R10:1” value did it give?
A: 2.71 (inactive)

Q: “ITGAV (lysine site: K499) (UniProt P06756)” was tested. Which “lysine labeling ratio R10:1” value did it give?
A: 3.64 (inactive)

Q: For “TGFBR3 (lysine site: K685) (UniProt Q03167)”, which “lysine labeling ratio R10:1” value is on record?
A: 1.81 (active)

Q: UniProt P50281 (lysine site: K337) was tested. Which “lysine labeling ratio R10:1” value did it give?
A: 1.7 (active)

Q: “CDCP1 (lysine site: K592) (UniProt Q9H5V8)” was tested. Which “lysine labeling ratio R10:1” value did it give?
A: 3.49 (inactive)

Q: “GNS (lysine site: K502) (UniProt P15586)” was tested. Which “lysine labeling ratio R10:1” value did it give?
A: 0.59 (active)

Q: Which “lysine labeling ratio R10:1” value does the source give for “CD9 (lysine site: K135) (UniProt P21926)” here?
A: 3.43 (inactive)

Q: UniProt P08727 (lysine site: K398) was tested. Which “lysine labeling ratio R10:1” value did it give?
A: 2.38 (inactive)

Q: “LRP1 (lysine site: K2009) (UniProt Q07954)” was tested. Which “lysine labeling ratio R10:1” value did it give?
A: 3.1 (inactive)

Q: How did the “lysine labeling ratio R10:1” value turn out when “SDC2 (lysine site: K141) (UniProt P34741)” was run?
A: 1.35 (active)

Q: For UniProt Q9NRD8 (lysine site: K530), which “lysine labeling ratio R10:1” value is on record?
A: 6.54 (inactive)

Q: With “CD151 (lysine site: K127) (UniProt P48509)” as the target, how does the “lysine labeling ratio R10:1” value read?
A: 2.31 (inactive)

Q: With “AGRN (lysine site: K1934) (UniProt O00468)” as the target, how does the “lysine labeling ratio R10:1” value read?
A: 2.08 (inactive)

Q: Which “lysine labeling ratio R10:1” value does the source give for “AHCY (lysine site: K204) (UniProt P23526)” here?
A: 1.25 (active)

Q: UniProt P61978 (lysine site: K198) was tested. Which “lysine labeling ratio R10:1” value did it give?
A: 1.88 (active)

Q: For “SPTBN1 (lysine site: K1249) (UniProt Q01082)”, which “lysine labeling ratio R10:1” value is on record?
A: 4.92 (inactive)

Q: How did the “lysine labeling ratio R10:1” value turn out when “HGS (lysine site: K551) (UniProt O14964)” was run?
A: 0.818 (active)

Q: For “FAS (lysine site: K126) (UniProt P25445)”, which “lysine labeling ratio R10:1” value is on record?
A: 2.16 (inactive)

Q: “CSPG4 (lysine site: K831) (UniProt Q6UVK1)” was tested. Which “lysine labeling ratio R10:1” value did it give?
A: 5.17 (inactive)

Q: “INSR (lysine site: K903) (UniProt P06213)” was tested. Which “lysine labeling ratio R10:1” value did it give?
A: 2.04 (inactive)

Q: Which “lysine labeling ratio R10:1” value does the source give for “PFKP (lysine site: K109) (UniProt Q01813)” here?
A: 1.5 (active)

Q: How did the “lysine labeling ratio R10:1” value turn out when “SPTAN1 (lysine site: K1288) (UniProt Q13813)” was run?
A: 1.21 (active)

Q: “RDX (lysine site: K371) (UniProt P35241)” was tested. Which “lysine labeling ratio R10:1” value did it give?
A: 1.33 (active)

Q: With “L1CAM (lysine site: K230) (UniProt P32004)” as the target, how does the “lysine labeling ratio R10:1” value read?
A: 5.86 (inactive)

Q: “GPC1 (lysine site: K461) (UniProt P35052)” was tested. Which “lysine labeling ratio R10:1” value did it give?
A: 1.89 (active)

Q: How did the “lysine labeling ratio R10:1” value turn out when “FAM120A (lysine site: K673) (UniProt Q9NZB2)” was run?
A: 1.15 (active)

Q: Which “lysine labeling ratio R10:1” value does the source give for “SLC44A1 (lysine site: K75) (UniProt Q8WWI5)” here?
A: 2.45 (inactive)

Q: Which “lysine labeling ratio R10:1” value does the source give for “ROBO1 (lysine site: K224) (UniProt Q9Y6N7)” here?
A: 0.52 (active)

Q: Which “lysine labeling ratio R10:1” value does the source give for UniProt P62249 (lysine site: K60) here?
A: 4.81 (inactive)

Q: With “VASN (lysine site: K154) (UniProt Q6EMK4)” as the target, how does the “lysine labeling ratio R10:1” value read?
A: 1.64 (active)

Q: For “THBS1 (lysine site: K430) (UniProt P07996)”, which “lysine labeling ratio R10:1” value is on record?
A: 3.67 (inactive)

Q: With UniProt P22413 (lysine site: K465) as the target, how does the “lysine labeling ratio R10:1” value read?
A: 1.52 (active)

Q: For “HSP90B1 (lysine site: K630) (UniProt P14625)”, which “lysine labeling ratio R10:1” value is on record?
A: 2.66 (inactive)

Q: “PRDX2 (lysine site: K196) (UniProt P32119)” was tested. Which “lysine labeling ratio R10:1” value did it give?
A: 2.99 (inactive)

Q: How did the “lysine labeling ratio R10:1” value turn out when “LRPAP1 (lysine site: K323) (UniProt P30533)” was run?
A: 2.24 (inactive)

Q: For “EGFR (lysine site: K293) (UniProt P00533)”, which “lysine labeling ratio R10:1” value is on record?
A: 3.59 (inactive)

Q: “MCAM (lysine site: K236) (UniProt P43121)” was tested. Which “lysine labeling ratio R10:1” value did it give?
A: 6.1 (inactive)

Q: How did the “lysine labeling ratio R10:1” value turn out when “CFL1 (lysine site: K144) (UniProt P23528)” was run?
A: 3.15 (inactive)

Q: How did the “lysine labeling ratio R10:1” value turn out when “TFRC (lysine site: K665) (UniProt P02786)” was run?
A: 1.78 (active)
